Values joined by “and” are separate entries in the source; they are usually repeats but may differ in a detail not shown here. Equal values may be shown once. Results filed as inconclusive are left out. Active and inactive are the calls of the source. Calls come from the whole dose curve; as a rule, active = well fitted curve in the direction sought with a large enough effect; inconclusive = small, poorly fitted or top-dose-only effect, or another doubt; inactive = no such curve, though single readings can be large; an effect the other way counts as inactive or inconclusive.
Tests used:
[1] = Primary qHTS for inhibitors of nuclear receptor binding SET domain protein 2 (NSD2) in an RCH-ACV wild type WT cells (2C) (AID 1645877); note: nearly all actives have a fitted effect of over 70% in size; note: potency is the fitted concentration of half-maximal effect
[2] = Primary qHTS for inhibitors of nuclear receptor binding SET domain protein 2 (NSD2) in an isogenic RCH-ACV NSD2 p.E1099K mutant (9B) (AID 1645876); note: nearly all actives have a fitted effect of over 70% in size; note: potency is the fitted concentration of half-maximal effect
[3] = target: Rap guanine nucleotide exchange factor 3 (Homo sapiens) (UniProt O95398); experiment: Confirmatory qHTS for antagonist of cAMP-regulated guanine nucleotide exchange factor 3 (EPAC1) (AID 1645880); note: nearly all actives have a fitted effect of over 55% in size; note: potency is the fitted concentration of half-maximal effect
Chain of Rap guanine nucleotide exchange factor 3 (Homo sapiens) (O95398 whole entry, looked up): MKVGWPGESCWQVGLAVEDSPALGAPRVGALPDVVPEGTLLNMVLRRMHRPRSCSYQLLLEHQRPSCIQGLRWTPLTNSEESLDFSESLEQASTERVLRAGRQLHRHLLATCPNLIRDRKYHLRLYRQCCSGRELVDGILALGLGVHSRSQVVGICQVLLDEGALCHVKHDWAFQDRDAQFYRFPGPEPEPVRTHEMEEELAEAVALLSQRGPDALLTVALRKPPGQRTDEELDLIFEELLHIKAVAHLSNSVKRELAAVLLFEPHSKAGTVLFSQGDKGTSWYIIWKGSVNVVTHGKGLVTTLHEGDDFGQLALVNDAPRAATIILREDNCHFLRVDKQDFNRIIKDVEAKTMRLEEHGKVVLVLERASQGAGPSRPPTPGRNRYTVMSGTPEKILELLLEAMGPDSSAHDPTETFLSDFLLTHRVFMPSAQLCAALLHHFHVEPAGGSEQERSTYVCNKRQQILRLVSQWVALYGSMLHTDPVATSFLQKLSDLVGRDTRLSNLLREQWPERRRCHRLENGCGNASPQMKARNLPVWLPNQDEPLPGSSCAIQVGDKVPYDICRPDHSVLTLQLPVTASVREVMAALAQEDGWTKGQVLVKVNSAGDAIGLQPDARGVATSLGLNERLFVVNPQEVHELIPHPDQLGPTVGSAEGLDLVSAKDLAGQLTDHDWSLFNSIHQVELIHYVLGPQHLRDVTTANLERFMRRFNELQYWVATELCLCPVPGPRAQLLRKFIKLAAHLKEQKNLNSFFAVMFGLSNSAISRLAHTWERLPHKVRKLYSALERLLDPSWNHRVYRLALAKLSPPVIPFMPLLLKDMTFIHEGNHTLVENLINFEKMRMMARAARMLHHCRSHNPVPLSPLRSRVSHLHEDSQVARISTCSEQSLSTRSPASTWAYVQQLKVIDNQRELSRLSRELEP
Outline: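 Nucleotide exchange uses 100 nM EPAC1, 250 nM RAP1B-BODIPY-GDP and 50 uM GDP, with compounds in a concentration-titration series. After 5 min at room temperature, fluorescence (480 nm ex/540 nm em) is read every 5 min for 30 min. Data are normalized to control ATA and DMSO.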

[4] = target: Rap guanine nucleotide exchange factor 3 (Homo sapiens) (UniProt O95398); experiment: Confirmatory qHTS for agonist of cAMP-regulated guanine nucleotide exchange factor 3 (EPAC1) (AID 1645881);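 note: EPAC1 catalysed release of BODIPY-GDP from Rap1B seen as fluorescence loss; nearly all actives have a fitted effect of over 75% in size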
[5] = target: Rap guanine nucleotide exchange factor 4 (Homo sapiens) (UniProt Q8WZA2); experiment: Confirmatory qHTS for antagonist of cAMP-regulated guanine nucleotide exchange factor 4 (EPAC2) (AID 1645885); note: nearly all actives have a fitted effect of over 25% in size; note: potency is the fitted concentration of half-maximal effect
Chain of Rap guanine nucleotide exchange factor 4 (Homo sapiens) (Q8WZA2 whole entry, looked up): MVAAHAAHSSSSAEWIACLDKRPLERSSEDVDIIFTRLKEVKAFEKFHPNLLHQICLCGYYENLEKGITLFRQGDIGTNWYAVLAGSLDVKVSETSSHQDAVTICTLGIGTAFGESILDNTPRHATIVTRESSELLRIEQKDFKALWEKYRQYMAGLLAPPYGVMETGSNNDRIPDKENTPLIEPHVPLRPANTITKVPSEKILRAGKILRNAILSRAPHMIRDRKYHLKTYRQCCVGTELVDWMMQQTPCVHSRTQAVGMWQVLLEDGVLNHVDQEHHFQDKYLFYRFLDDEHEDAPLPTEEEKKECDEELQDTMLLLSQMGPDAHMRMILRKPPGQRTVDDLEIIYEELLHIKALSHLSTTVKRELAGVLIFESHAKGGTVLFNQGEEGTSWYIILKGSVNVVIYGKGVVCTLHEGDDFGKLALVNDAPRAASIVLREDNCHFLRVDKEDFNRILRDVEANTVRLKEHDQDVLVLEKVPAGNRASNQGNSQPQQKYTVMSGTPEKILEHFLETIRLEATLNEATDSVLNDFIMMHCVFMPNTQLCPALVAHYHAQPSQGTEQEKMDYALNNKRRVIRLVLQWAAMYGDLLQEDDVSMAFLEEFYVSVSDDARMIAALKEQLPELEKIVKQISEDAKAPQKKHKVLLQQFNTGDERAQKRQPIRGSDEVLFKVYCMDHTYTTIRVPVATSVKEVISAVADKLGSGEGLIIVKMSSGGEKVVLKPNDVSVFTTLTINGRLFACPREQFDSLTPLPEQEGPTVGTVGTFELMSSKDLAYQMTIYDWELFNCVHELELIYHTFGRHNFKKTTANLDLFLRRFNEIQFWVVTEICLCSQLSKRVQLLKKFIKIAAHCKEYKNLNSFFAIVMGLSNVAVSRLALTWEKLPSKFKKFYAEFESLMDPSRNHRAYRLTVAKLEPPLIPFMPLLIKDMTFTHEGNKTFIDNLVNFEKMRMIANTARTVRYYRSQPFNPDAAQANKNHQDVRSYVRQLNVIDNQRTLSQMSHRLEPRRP

[6] = target: Rap guanine nucleotide exchange factor 3 (Homo sapiens) (UniProt O95398); experiment: Counterscreen qHTS for antagonist of cAMP-regulated guanine nucleotide exchange factor 3 (EPAC1) (AID 1645888);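 note: fluorescence loss as bound BODIPY-GDP is released from Rap1B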
Outline: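 Rap1B-BODIPY-GDP 250 nM + GDP 50 uM; cpds 7-pt, final 9.74 nM–152 uM (activator mode) or from 7.32 nM upwards (inhibitor mode); RT; FI 480/540 nm at 5 and 30 min, then ± cAMP, reread.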

[7] = target: Rap guanine nucleotide exchange factor 4 (Homo sapiens) (UniProt Q8WZA2); experiment: Confirmatory qHTS for agonist of cAMP-regulated guanine nucleotide exchange factor 4 (EPAC2) (AID 1645884);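 note: nucleotide exchange releases bodipy-GDP from Rap1 and this lowers its fluorescence; nearly all actives have a fitted effect of over 65% in size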

CC(C)(O)C1Cc2c(ccc(C(=O)CCc3ccccc3)c2O)O1 (stereo unspecified)
Potency [1]: inactive

CC(=O)Nc1nc(C)c(-c2nc(N3CCCC(O)C3)no2)s1 (stereo unspecified)
Potency [2]: 0.916 µM (active) | Potency [1]: 1.15 µM (active)

CC1(C)CCC(C)(C)c2cc(C#Cc3ccc(C(=O)O)cc3)ccc21
Potency [1]: inactive

CC(=O)O[C@@H]1C[C@@]23C[C@@]24CC[C@H](O[C@@H]2OC[C@H](O)[C@H](O)[C@H]2O)C(C)(C)[C@@H]4CC[C@H]3[C@]2(C)[C@@H](O)C34O[C@H](C[C@@H](C)[C@@H]3[C@@]12C)[C@@H](C(C)(C)O)O4
Potency [2]: inactive | Potency [1]: inactive

C[C@@H]1CC[C@@]23CC[C@]4(C)[C@@](C=CC5[C@@]6(C)CC[C@H](O)C(C)(C)C6CC[C@]54C)(OC2=O)C3[C@H]1C (stereo partly specified)
Potency [2]: inactive | Potency [1]: inactive

COc1cc2nc(N3CCN(C(=O)c4ccco4)C4CCCCC43)nc(N)c2cc1OC (stereo unspecified)
Potency [2]: 2.3 µM (active) | Potency [1]: 3.65 µM (active)

CS(=O)(=O)c1ccc(Oc2cc(F)cc(C#N)c2)c2c1[C@H](O)C(F)(F)C2
Potency [2]: inactive | Potency [1]: inactive

CCn1nc(C2CCN(C(=O)CCO)CC2)nc1-c1cnc(N)c(-c2nnc(C(C)(C)C)o2)n1
Potency [2]: 164 nM (active) and 296 nM (active) | Potency [1]: 64.9 nM (active) and 263 nM (active)

COc1ccccc1-c1ccc(-c2cn(C(=O)N3CCCCC3Cc3ccccc3)nn2)cc1 (stereo unspecified)
Potency [1]: inactive

C=C1C(=O)O[C@@H]2C[C@@]3(C)CCCC(=C)[C@]3(O)C[C@H]12
Potency [2]: 8.17 µM (active) | Potency [1]: 6.49 µM (active)

COc1ccc2nc3n[nH]c(C)c3c(NCCOCCO)c2c1
Potency [1]: 3.25 µM (active)

CN1CCN(c2ccc(-c3cccc(CN4CCOCC4)c3)cc2NC(=O)c2c[nH]c(=O)cc2C(F)(F)F)CC1
Potency [1]: inactive

CC(=O)O[C@H]1CC(C)(C)CC2[C@]13CO[C@@]21CCC2[C@@]4(C)CC[C@H](O[C@@H]5OC[C@H](O[C@@H]6O[C@H](CO)[C@@H](O)[C@H](O)[C@H]6O[C@@H]6OC[C@@H](O[C@@H]7O[C@H](CO)[C@@H](O)[C@H](O)[C@H]7O)[C@H](O)[C@H]6O)[C@H](O)[C@H]5O[C@@H]5O[C@H](CO)[C@@H](O)[C@H](O)[C@H]5O)[C@@](C)(CO)C4CC[C@@]2(C)[C@]1(C)C[C@H]3O (stereo partly specified)
Potency [2]: 1.09 µM (active) | Potency [1]: 2.18 µM (active)

C=C(C(=O)OC[C@H]1O[C@@H](OC(=O)/C=C/c2ccccc2)[C@H](O)[C@@H](O)[C@@H]1O)C(O)CO (stereo partly specified)
Potency [1]: 5.63 µM (active)

COC1=CC(=O)C[C@@H](C)[C@@]12Oc1c(Cl)c(OC)cc(OC)c1C2=O
Potency [2]: inactive | Potency [1]: inactive

C=C1C(=O)O[C@@H]2/C=C(\CO)CC/C=C(\CO)[C@H](OC(C)=O)C(OC(=O)C(C)CC)C12 (stereo partly specified)
Potency [1]: 5.02 µM (active)

CCC(C)C(=O)Oc1cc(C)ccc1C1(COC(=O)C(C)C)CO1 (stereo unspecified)
Potency [1]: 5.67 µM (active)

CCCCCc1ccc(/C=C/C(=O)Nc2cc(Cl)ccc2C(=O)O)cc1
Potency [2]: inactive | Potency [1]: inactive

O=C(c1c(F)ccc(NS(=O)(=O)N2CC[C@@H](F)C2)c1F)c1c[nH]c2ncc(-c3cnc(C4CC4)nc3)cc12
Potency [2]: 11.8 µM (active) | Potency [1]: 11.6 µM (active)

C=C1C(=O)O[C@@H]2C[C@H](C)C3=CC(=O)[C@H](O)[C@@]3(C)C[C@H]12
Potency [2]: 25.8 µM (active) | Potency [1]: 18.3 µM (active)

O=C(O)CSc1cc(NS(=O)(=O)c2ccc(Br)cc2)c2ccccc2c1O
Potency [2]: 7.28 µM (active) | Potency [1]: 4.09 µM (active) | Potency [3]: 84.9 µM (active) | outcome [4]: inactive | Potency [5]: 47.8 µM (active) | outcome [6]: inactive

C=C1C(=O)OC2C=C(C)CC/C=C(\CO)CC(O)C12 (stereo unspecified)
Potency [1]: 20.5 µM (active)

CS/C=C/C(=O)O[C@@H]1CCC2=CC(=O)C(=C(C)C)C[C@]2(C)[C@H]1C
Potency [1]: 11.3 µM (active)

CC(C)NCCCn1c(Sc2cc3c(cc2I)OCO3)nc2c(N)ncnc21
Potency [2]: 0.365 µM (active) | Potency [1]: 0.325 µM (active)

C=C[C@](C)(O)CC[C@H]1C(C)=CC(=O)[C@H]2C(C)(C)CCC[C@]12C
Potency [1]: 18.3 µM (active)

C[C@@H]1O[C@@H](O[C@H]2CC[C@@]3(C)C(CC[C@]4(C)C3CC=C3[C@@H]5CC(C)(C)CC[C@]5(C(=O)O[C@@H]5O[C@H](CO)[C@@H](O)[C@H](O)[C@H]5O)CC[C@]34C)[C@]2(C)CO)[C@H](O)[C@H](O[C@@H]2O[C@H](CO)[C@@H](O)[C@H](O)[C@H]2O)[C@H]1O (stereo partly specified)
Potency [1]: 3.46 µM (active)

COc1ccc(CCCN2CCC(COC(c3ccccc3)c3ccccc3)CC2)cc1
Potency [1]: 16.3 µM (active)

CO[C@H]1O[C@@H]2O[C@@]3(C)CCC4[C@H](C)CCC([C@H]1C)[C@]42OO3 (stereo partly specified)
Potency [1]: 6.49 µM (active)

COc1ccccc1C(=O)Nc1cc2c(cc1N1CCCC1)n(C)c(=O)n2C
Potency [1]: 23.5 µM (active)

C=C(C(=O)OC)[C@@H]1CC=C2C=CC(=O)[C@H](C)[C@@]2(C)C1
Potency [1]: 20.5 µM (active)

C[C@@H]1O[C@@H](O[C@H]2[C@H](OC(=O)[C@]34CCC(C)(C)C[C@H]3C3=CCC5[C@@]6(C)C[C@H](O)[C@H](O[C@@H]7O[C@H](C(=O)O)[C@@H](O)[C@H](O)[C@H]7O)[C@@](C)(CO)C6[C@H](O)C[C@@]5(C)[C@]3(C)C[C@H]4O)O[C@@H](CO)[C@@H]2O)[C@H](O)[C@H](O)[C@H]1O[C@@H]1OC[C@@H](O)[C@H](O[C@H]2OC[C@](O)(CO)[C@H]2O)[C@H]1O (stereo partly specified)
Potency [1]: 0.122 µM (active)

C=C1/C(=C/C=C2\CCC[C@]3(C)[C@@H]([C@@H](C)OCCC(O)(CC)CC)CC[C@@H]23)C[C@@H](O)C[C@@H]1O
Potency [1]: 20.5 µM (active)

CC1OC2OC(=O)C3(C)CC4C5(CO5)C5=CC(=O)OC(C)(C)C5=CC(=O)C4(C)C(C1=O)C23 (stereo unspecified)
Potency [1]: 8.93 µM (active)

C=CC(C)(C)c1[nH]c2ccccc2c1C[C@@H]1NC(=O)[C@H](C)NC1=O
Potency [1]: inactive

C=C1CC2[C@@]3(C)C=CC(=O)C(C)(C)C3=C(O)C(=O)[C@@]2(C)C2(C(=O)OC)C(=O)C(C)OC(=O)[C@@]12C (stereo partly specified)
Potency [1]: 8.93 µM (active)

C=C1/C(=C/C=C2\CCC[C@]3(C)[C@@H]([C@H](C)/C=C/[C@@H](C)C(C)C)CC[C@@H]23)C[C@@H](O)C[C@@H]1O
Potency [1]: 14.5 µM (active)

C=C1C(=O)OC2CC(C)C(CCC(C)O)=CCC12 (stereo unspecified)
Potency [1]: 16.3 µM (active)

C[C@@H]1O[C@@H](O[C@H]2[C@@H]3C=CO[C@@H](O[C@@H]4O[C@H](CO)[C@@H](O)[C@H](O)[C@H]4O)[C@@H]3[C@@]3(CO)O[C@@H]23)[C@H](O)[C@H](OC(=O)/C=C/c2ccccc2)[C@H]1O
Potency [1]: 5.41 µM (active)

COc1cc(OC)c(NC(=O)c2ccc(Cc3cc4c(cc3C)C(C)(C)CCC4(C)C)o2)c(OC)c1
Potency [1]: 23 µM (active)

Nc1nc(O)c(C2=C3C(=Nc4ccccc43)C(=O)NCC2)[nH]1
Potency [1]: 16.3 µM (active)

O=c1[nH]c2ccccc2n1CCN1CCN(c2cccc(C(F)(F)F)c2)CC1
Potency [1]: inactive

C[C@]12CC[C@@H]3c4ccc(OS(=O)(=O)O)cc4CC[C@H]3[C@@H]1CCC2=O
Potency [3]: 8.49 µM (active) | outcome [4]: inactive | outcome [7]: inactive | Potency [5]: inactive

COc1ccc(NC(=O)C2C[C@H](C)CC[C@H]2C(C)C)cc1 (stereo partly specified)
Potency [1]: inactive

C=C1C(OC2OC(CO)C(O)C(O)C2O)CC2C(C)(C)C(O)CCC2(C)C1CC/C(C)=C\COC(=O)CC(=O)O (stereo unspecified)
Potency [1]: 4.83 µM (active)

CC[C@H](C)/C=C(C)/C=C/C1=CC2=C(Cl)C(=O)[C@](C)(O)[C@H](OC(C)=O)[C@H]2CO1
Potency [1]: 10.1 µM (active)

C=C1CCCC2(C)CCC(C(C)(C)OC3OC(C)C(O)C(O)C3OC(=O)/C(C)=C\C)CC12 (stereo unspecified)
Potency [1]: 10 µM (active)

Cn1c(SCC(=O)N2CCC[C@H]2C(=O)Nc2ccccc2-c2ccccc2)nc2ccccc21
Potency [1]: inactive

CCN(CC)CCCCCCNc1cc(OC)cc2c(C)ccnc12
Potency [1]: 12.9 µM (active)

COc1cc2c(c(OC)c1CC=C(C)C)C[C@H](c1ccc(O)c(CC=C(C)C)c1O)CO2
Potency [1]: inactive

CC(=O)c1c(C)cc2cccc(O)c2c1O[C@@H]1O[C@H](CO)[C@@H](O)[C@H](O)[C@H]1O
Potency [1]: 12.7 µM (active)

CC1CCC(=O)CC(SCC(O)C(=O)O)CCC(=O)O1 (stereo unspecified)
Potency [1]: inactive

C=C1C(=O)OC2C3=C(C)C(=O)CC3C(C)CC(O)C12 (stereo unspecified)
Potency [1]: 14.5 µM (active)

C=C1C(=O)O[C@@H]2[C@H]3C(C)=CC(=O)C3=C(C)[C@@H](OC(=O)/C(C)=C\C)[C@H](O)[C@@H]12
Potency [1]: 3.58 µM (active)

CC(=O)O[C@H]1CC[C@]2(C)[C@H]3CC[C@]4(C)Oc5oc(C)cc(=O)c5C[C@H]4[C@]3(C)CC[C@H]2C1(C)C
Potency [1]: 7.09 µM (active)

CC(=O)S[C@@H]1CC2=CC(=O)CC[C@]2(C)[C@H]2CC[C@@]3(C)[C@@H](CC[C@@]34CCC(=O)O4)[C@H]12
Potency [3]: inactive | outcome [4]: inactive | outcome [7]: inactive | Potency [5]: inactive

COC1=CC(=O)O/C1=C(/OC)[C@@H]1O[C@H]1c1ccccc1
Potency [1]: 18.3 µM (active)

C[C@H]1CC[C@@]2(OC1)O[C@H]1CC3[C@@H]4CC[C@@H]5C[C@@H](O[C@@H]6O[C@H](CO)[C@@H](O[C@@H]7O[C@H](CO[C@@H]8OC[C@@H](O)[C@H](O)[C@H]8O)[C@@H](O[C@@H]8O[C@H](CO)[C@H](O)[C@H](O)[C@H]8O)[C@H](O)[C@H]7O)[C@H](O)[C@H]6O)CC[C@]5(C)C4CC[C@]3(C)[C@H]1[C@@H]2C (stereo partly specified)
Potency [1]: 3.46 µM (active)

O=C(O)c1cc2ccccc2c(Cc2c(O)c(C(=O)O)cc3ccccc23)c1O
Potency [3]: 4.44 µM (active) | outcome [4]: inactive | outcome [7]: inactive | Potency [5]: inactive

C/C=C(/C=C(C)/C=C/C=C/C=C(\C)C(=O)C12OC1C(O)(CCO)NC2=O)C(=O)OC (stereo unspecified)
Potency [1]: 7.96 µM (active)
